The results in this text go back to PubChem BioAssay.

Active and inactive are the calls of the source.

The test system of experiment [1] is Plasmodium falciparum Sir2 (PF13_0152, Sir2A). The experiment can be described thus: pfSir2 binders on small-molecule microarrays, primary screen, biochemical, small-molecule microarray, 635 nm fluorescence (AID 1098).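 Further: score merges spot fluorescence intensity with its signal-to-noise ratio.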 The following applies: small-molecule microarray binding, fluorescence 635 nm; higher = more signal.
Experiment [2] is described as follows: small-molecule microarray binders of probe aDKK1, primary screen, biochemical, biotinylated probe, 635/667 nm fluorescence (AID 1099).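 Further: score merges 667nm spot fluorescence with signal to noise across triplicate slides; reference of the scale not given here.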 The conditions noted are these: higher = more signal.
Experiment [3] in a line: small-molecule microarray binders of probe aCHRDL2, primary screen, biochemical, biotinylated probe, 635/667 nm fluorescence (AID 1100). The conditions noted are these: higher = more signal.
Experiment [4] in a line: splicing luciferase reporter signal modulators, primary screen, spliceosome inhibition project, cell-based, HEK293, splice +/- reporter (AID 1101).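 Further: HEK293 cells carrying a splicing-competent luciferase reporter gene; test concentration not given here.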 The following applies: luminescence, 24 h, higher = more signal, called active from +8 up or from −8 down. A general note: In a reporter assay the amount or activity of a reporter protein is the signal.
Experiment [5] concerns the target Fibroblast growth factor 10 (Homo sapiens) (UniProt O15520). As to the kind of experiment: FGF10 binders on small-molecule microarrays, primary screen, biochemical, small-molecule microarray, 635 nm fluorescence (AID 1102). The following applies: FGF10 binding, fluorescence 635 nm, higher = more signal.
Experiment [6] has as its system glycogen synthase kinase-3 (GSK3A per assay name; protocol says GSK3B). The experiment can be described thus: GSK3 binders on small-molecule microarrays, primary screen, biochemical, small-molecule microarray, 635 nm fluorescence, GSK3A (AID 1103). Further: the record names both GSK3A and GSK3B. The following applies: small-molecule microarray binding, fluorescence 635 nm; higher = more signal.
The target of experiment [7] is Epidermal growth factor receptor (Homo sapiens) (UniProt P00533). As to the kind of experiment: EGFR binders on small-molecule microarrays, primary screen, biochemical, small-molecule microarray, 635 nm fluorescence (AID 1104).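 Further: score merges 667 nm emission intensity with spot signal to noise over triplicate slides.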 The conditions noted are these: EGFR binding, higher = more signal.
Sequence of Epidermal growth factor receptor (Homo sapiens) (P00533 whole entry, looked up): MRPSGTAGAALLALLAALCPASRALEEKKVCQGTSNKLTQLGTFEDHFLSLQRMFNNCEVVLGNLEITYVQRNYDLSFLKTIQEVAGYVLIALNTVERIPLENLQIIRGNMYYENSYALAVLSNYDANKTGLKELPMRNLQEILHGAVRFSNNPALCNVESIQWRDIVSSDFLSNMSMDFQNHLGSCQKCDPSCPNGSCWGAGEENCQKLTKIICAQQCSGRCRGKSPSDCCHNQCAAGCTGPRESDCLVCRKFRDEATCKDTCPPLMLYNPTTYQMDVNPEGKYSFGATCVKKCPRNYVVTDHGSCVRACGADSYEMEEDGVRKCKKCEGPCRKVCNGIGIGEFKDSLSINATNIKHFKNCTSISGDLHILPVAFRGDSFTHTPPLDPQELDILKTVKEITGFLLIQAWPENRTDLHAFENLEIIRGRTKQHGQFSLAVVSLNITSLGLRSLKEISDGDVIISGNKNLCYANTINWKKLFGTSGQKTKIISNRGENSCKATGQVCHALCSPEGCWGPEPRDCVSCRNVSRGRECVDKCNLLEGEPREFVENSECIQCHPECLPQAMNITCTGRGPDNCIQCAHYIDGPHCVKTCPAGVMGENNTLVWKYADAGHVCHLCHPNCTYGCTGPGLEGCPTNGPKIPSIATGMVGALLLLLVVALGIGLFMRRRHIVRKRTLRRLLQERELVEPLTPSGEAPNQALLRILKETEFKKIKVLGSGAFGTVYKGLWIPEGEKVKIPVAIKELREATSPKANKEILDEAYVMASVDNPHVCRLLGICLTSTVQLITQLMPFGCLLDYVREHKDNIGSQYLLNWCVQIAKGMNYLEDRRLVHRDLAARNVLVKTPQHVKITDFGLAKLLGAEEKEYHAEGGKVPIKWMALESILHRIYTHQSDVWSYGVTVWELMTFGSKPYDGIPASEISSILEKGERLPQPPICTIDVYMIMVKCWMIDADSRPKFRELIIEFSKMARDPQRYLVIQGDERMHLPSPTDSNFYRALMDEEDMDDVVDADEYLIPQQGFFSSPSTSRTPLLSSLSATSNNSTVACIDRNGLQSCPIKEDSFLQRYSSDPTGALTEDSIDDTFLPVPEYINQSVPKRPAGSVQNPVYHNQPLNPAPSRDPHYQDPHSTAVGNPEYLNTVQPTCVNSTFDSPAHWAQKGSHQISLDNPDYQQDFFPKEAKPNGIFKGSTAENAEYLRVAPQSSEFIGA
The target in experiment [8] is Follistatin-related protein 3 (Homo sapiens) (UniProt O95633). As to the kind of experiment: FSTL3 binders on small-molecule microarrays, primary screen, biochemical, small-molecule microarray, 635 nm fluorescence (AID 1105).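 Further: score merges emission near 667 nm and signal to noise per printed spot across three slides.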 The following applies: FSTL3 binding, higher = more signal.
Sequence of Follistatin-related protein 3 (Homo sapiens) (O95633 whole entry, looked up): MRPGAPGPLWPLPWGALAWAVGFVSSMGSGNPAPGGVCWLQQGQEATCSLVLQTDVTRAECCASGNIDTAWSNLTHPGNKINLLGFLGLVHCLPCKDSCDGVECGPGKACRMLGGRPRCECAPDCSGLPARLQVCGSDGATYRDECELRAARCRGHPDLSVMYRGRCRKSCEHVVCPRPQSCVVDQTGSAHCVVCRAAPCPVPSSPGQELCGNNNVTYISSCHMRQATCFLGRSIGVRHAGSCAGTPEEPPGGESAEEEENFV
The target in experiment [9] is Dickkopf-related protein 1 (Homo sapiens) (UniProt O94907). The experiment can be described thus: DKK1 binders on small-molecule microarrays, primary screen, biochemical, small-molecule microarray, 635 nm fluorescence scan (AID 1106).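 Further: score merges emission near 667 nm with signal to noise over three replicate slides.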 The conditions noted are these: DKK1 binding, higher = more signal.
Sequence of Dickkopf-related protein 1 (Homo sapiens) (O94907 whole entry, looked up): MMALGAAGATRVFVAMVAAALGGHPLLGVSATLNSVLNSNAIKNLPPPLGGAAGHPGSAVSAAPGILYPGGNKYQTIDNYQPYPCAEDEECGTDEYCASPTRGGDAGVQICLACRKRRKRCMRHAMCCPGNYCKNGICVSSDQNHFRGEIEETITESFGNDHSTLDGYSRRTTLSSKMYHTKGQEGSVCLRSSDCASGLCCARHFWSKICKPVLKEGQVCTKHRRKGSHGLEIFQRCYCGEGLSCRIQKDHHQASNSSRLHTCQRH
Experiment [10] relates to Inhibin beta A chain (activin A). As to the kind of experiment: INHBA (activin A) binders on microarrays, primary screen, biochemical, small-molecule microarray, 635 nm fluorescence scan (AID 1107).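 Further: mouse activin A protein probed at 4.33 µg/mL on printed slides; score merges bound-protein fluorescence near 667 nm with spot signal-to-noise.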 The conditions noted are these: small-molecule microarray binding, higher = more signal.

Sequence of Fibroblast growth factor 10 (Homo sapiens) (O15520 whole entry, looked up): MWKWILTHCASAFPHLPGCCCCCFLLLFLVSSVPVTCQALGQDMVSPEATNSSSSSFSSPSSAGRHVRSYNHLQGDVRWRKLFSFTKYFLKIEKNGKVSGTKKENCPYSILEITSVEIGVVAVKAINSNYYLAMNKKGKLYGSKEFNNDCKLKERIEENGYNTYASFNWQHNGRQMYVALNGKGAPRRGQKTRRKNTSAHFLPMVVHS

Take `O=C(C1N=C(c2ccc(OCCCO)cc2)N(c2ccccc2)O1)N1CCOCC1` (stereo not given): the composite z-score in experiment [1] stood at 0.298; in experiment [2], 0.56; in experiment [3], 0.538; in [5] it was 1.46; in experiment [6], 1.3; in experiment [7] it was 0.0096. Also, the composite z-score in experiment [8] was 0.695; in experiment [9] it was 0.858; in [10] it was 0.315. Also, in [4], the z-score is -0.799 (inactive).

As for `O=C1O[C@H](c2ccccc2)[C@H](c2ccccc2)N2[C@H]1[C@@H](C(=O)O)[C@]1(C(=O)Nc3ccc(C#CC4=CCCCC4)cc31)[C@H]2c1ccccc1OCCO`, the composite z-score in experiment [1] is 1.49; in [2], -0.738; in experiment [3], 0.134; in experiment [5] it was 1.19; in experiment [6], 1.32; in experiment [7], 0.228. For the same molecule, the composite z-score is 1.23 in experiment [8], 0.455 in experiment [9] and 1.01 in experiment [10]. Also, in experiment [4], the z-score was -0.246 (inactive).

Regarding `O=C1C2C=CC(C(O)c3c(F)cccc3Cl)N(Nc3ccccc3)C2C(=O)N1c1ccccc1` (stereo not given), the composite z-score in [1] came out at 0.741; in experiment [2], 0.532; in experiment [3], 0.256; in experiment [5], 0.581; in [6] it was 1.3; in experiment [7], 0.271. Further, the figures for the composite z-score in experiment [8], in [9] and in [10] were 1.34, 0.236 and 0.672, respectively. For the same molecule, the z-score in experiment [4] is -0.00944 (inactive).

For `COCCOC(=O)N1C(=O)[C@@]2(c3cc(C#CC4=CCCCC4)ccc31)[C@H](C(=O)N1CCc3cc(OC)c(OC)cc3C1)[C@H]1C(=O)O[C@H](c3ccccc3)[C@H](c3ccccc3)N1[C@@H]2c1ccc(OCCO)cc1`, the composite z-score is 0.563 in experiment [1]; 0.0129 in experiment [2]; -0.134 in experiment [3]; 1.3 in experiment [5]; 1.3 in [6]; 0.649 in experiment [7]. The results for the composite z-score in experiment [8], in experiment [9] and in experiment [10] were 1.03, 0.8 and 0.706, respectively. Also, in [4], the z-score was 0.342 (inactive).

Regarding `CC(C)C[C@H]1NC(=O)[C@@]23C(=O)N[C@@H](Cc4ccccc4)C2[C@H](C)[C@@]2(C)O[C@H]2C3/C=C/C/C=C\CNC(=O)[C@H](Cc2ccccc2)NC1=O` (stereo not given in full), the composite z-score is 0.777 in experiment [1]; -0.283 in [2]; -0.471 in [3]; 0.903 in experiment [5]; 0.47 in [6]; 0.447 in experiment [7]. Also, the composite z-score in [8] is 0.816; in [9], 0.599; in experiment [10], 0.867. Moreover, the z-score in experiment [4] was 0.000958 (inactive).

Turning to `COC(=O)[C@@]1(Cc2ccccc2)[C@H]2c3cc(C(=O)N4CCCC4)n(Cc4nc5ccccc5[nH]4)c3C[C@H]2CN1C(=O)c1ccccc1`, the composite z-score in experiment [1] is 0.844; in experiment [2] it was 1.1; in experiment [3], 1.36; in experiment [5] it was 0.0471; in experiment [6] it was 1.19; in experiment [7], -0.361. Also, the figures for the composite z-score in experiment [8], in experiment [9] and in experiment [10] were 1.09, -0.137 and 0.831, respectively. In [4], the z-score was -1.52 (inactive).

As for `COCC(=C=CC[C@H](O)c1ccccc1OCCO)C[C@H](O)c1cc(Cl)cc(Cl)c1O`, the composite z-score in experiment [1] is 0.588; in experiment [2] it was -0.141; in experiment [3] it was -0.0448; in [5], 1.62; in [6] it was 0.702; in [7] it was -0.0335. In addition, the composite z-score in experiment [8] was 0.897; in [9], -0.0154; in [10], 0.282. The z-score in experiment [4] is -0.705 (inactive).

With `COCCOC(=O)N1C(=O)[C@@]2(c3cc(C#CC4=CCCCC4)ccc31)[C@H](C(N)=O)[C@H]1C(=O)O[C@H](c3ccccc3)[C@H](c3ccccc3)N1[C@@H]2c1ccc(OCCO)cc1`, the composite z-score in experiment [1] was 0.497; in [2] it was -0.504; in [3] it was -0.091; in experiment [5] it was 1.31; in [6], 1.1; in experiment [7], 0.0883. The composite z-score was determined as 1.22 in [8], 0.553 in experiment [9] and 0.052 in experiment [10]. The z-score in [4] is 0.497 (inactive).

For `CC(=O)n1cc(C(O)C2C=CC3C(=O)N(C)C(=O)C3N2Nc2ccccc2)c2ccccc21` (stereo not given), the composite z-score amounted to 0.511 in [1]; 0.906 in experiment [2]; 1.18 in experiment [3]; 1.17 in experiment [5]; 0.292 in experiment [6]; 1.27 in experiment [7]. The figures for the composite z-score in [8], in [9] and in experiment [10] were 1.4, 1.02 and 1.79, respectively. Moreover, the z-score in experiment [4] was 1.45 (inactive).

For the molecule `C=CCC(OC(C)=O)[C@@H]1[C@@H](N(Cc2ccc(-c3cccc(C(F)(F)F)c3)o2)C(=O)Cc2ccc(F)cc2)c2cc(OCCCO)ccc2N1C(=O)Cc1ccc(OC)cc1` (stereo not given in full), the composite z-score was -0.0392 in [1]; -0.264 in experiment [2]; 0.385 in experiment [3]; -0.0139 in experiment [5]; -2.4 in experiment [6]; -0.983 in experiment [7]. Further, the values for the composite z-score in experiment [8], in experiment [9] and in experiment [10] were -0.106, -0.731 and 0.898, respectively. Moreover, the z-score in experiment [4] was -1.59 (inactive).

As to `CCCC#C[Si](O[C@H](CC)c1cn([C@H](CO)Cc2ccccc2)nn1)(C(C)C)C(C)C`, the composite z-score in experiment [1] was 0.947; in experiment [2], 0.111; in [3], -0.467; in experiment [5], 0.955; in experiment [6] it was 0.379; in [7], 0.371. Also, the results for the composite z-score in [8], in [9] and in experiment [10] were 1.15, 0.82 and -0.253, respectively. In addition, in experiment [4], the z-score is -0.118 (inactive).

As for `O=C1O[C@H](c2ccccc2)[C@H](c2ccccc2)N2[C@H]1[C@@H](C(=O)Nc1nc3ccccc3s1)[C@]1(C(=O)Nc3ccc(C#CC4(O)CCCCCC4)cc31)[C@H]2c1ccc(OCCO)cc1`, the composite z-score in [1] worked out at 1.17; in experiment [2], 0.507; in experiment [3] it was 0.531; in experiment [5] it was 1.24; in experiment [6] it was 1.02; in [7] it was 0.662. The composite z-score in experiment [8] was 0.714; in experiment [9] it was 0.525; in experiment [10] it was 0.523. Besides, in experiment [4], the z-score is 0.053 (inactive).

As for `COc1ccc(NN2C(C(O)c3ccc([N+](=O)[O-])cc3)C=CC3C(=O)N(C4CCCCC4)C(=O)C32)cc1` (stereo not given), the composite z-score was 0.562 in experiment [1]; 0.627 in [2]; 0.879 in [3]; 0.355 in experiment [5]; 0.909 in [6]; -0.188 in experiment [7]. Also, the composite z-score in experiment [8] is 0.73; in [9], -0.281; in [10], 0.921. Further, the z-score in experiment [4] is 0.393 (inactive).

For `C=CCNC(=O)[C@@H]1[C@H]2C(=O)O[C@H](c3ccccc3)[C@H](c3ccccc3)N2[C@H](c2ccc(OCCO)cc2)[C@@]12C(=O)Nc1ccc(C#CCCO)cc12`, the composite z-score in [1] is 1.7; in [2], -0.0674; in [3], 0.456; in [5], 1.22; in [6], 1.27; in experiment [7] it was 0.652. Further, the composite z-score was found to be 1.42 in experiment [8], 1.12 in experiment [9] and 1.26 in [10]. The z-score in [4] was -1.09 (inactive).

On to `COc1ccc([Si](C)(C)[C@H]2[C@H](CCn3cc([C@H](O)c4ccccc4)nn3)O[C@@]3(C(=O)N(Cc4cccc(N5CCOC5=O)c4)c4ccccc43)[C@@H]2C)cc1`, for which the composite z-score is 0.463 in experiment [1]; 0.0739 in experiment [2]; -0.313 in experiment [3]; 0.339 in experiment [5]; 0.709 in experiment [6]; 0.334 in experiment [7]. Also, the composite z-score worked out at 0.769 in experiment [8], 0.913 in experiment [9] and 0.464 in [10]. In experiment [4], the z-score is 0.36 (inactive).
